Assay outcomes as filed in PubChem BioAssay.
D1 agonist: Allosteric Agonists of the Human D1 Dopamine Receptor: qHTS | D(1A) dopamine receptor (Homo sapiens), P21728 | activation, % at 2 µM | HEK293 T-REx D1 cells, calcium flux, agonist mode | 360,000 compounds, 1% hits; in the data active means activation above about 30%
Target sequence (P21728 whole entry, looked up): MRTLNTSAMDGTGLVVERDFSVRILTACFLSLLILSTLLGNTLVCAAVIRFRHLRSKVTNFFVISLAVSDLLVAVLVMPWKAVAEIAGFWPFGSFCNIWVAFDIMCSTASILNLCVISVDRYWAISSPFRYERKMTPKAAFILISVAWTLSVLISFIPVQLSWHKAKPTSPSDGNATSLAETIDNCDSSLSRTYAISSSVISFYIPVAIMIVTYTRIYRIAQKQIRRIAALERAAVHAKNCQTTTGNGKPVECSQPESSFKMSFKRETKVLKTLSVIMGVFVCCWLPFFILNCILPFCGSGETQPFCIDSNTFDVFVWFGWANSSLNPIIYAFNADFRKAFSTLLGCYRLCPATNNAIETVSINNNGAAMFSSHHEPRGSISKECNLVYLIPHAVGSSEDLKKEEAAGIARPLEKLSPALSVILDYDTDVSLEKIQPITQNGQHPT
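Agonism was scored from calcium flux recorded over 180 s (1 read/s) after pintool compound addition, following a 10-cycle baseline. Cells were inducible force-coupled HEK293 TREx D1, plated overnight at 30 C and loaded with no-wash calcium dye.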
TRPV1 ag: HTS Assay for Compounds that Act as Agonists of the Vanilloid Receptor 1; Transient receptor potential cation channel subfamily V member 1 (Homo sapiens), Q8NER1; TRPV1-expressing cells, Fluo-8 calcium influx, agonist mode; activation, % at 8.33 µM; 320,000 compounds, 0.19% hits; in the data active means activation above about 80%; inconclusive means between about 30% and that limit
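Cells expressing TRPV1 were dye-loaded with Fluo-8 and read kinetically: 10 s baseline, 3 min after compound (agonist portion), then 2 min after EC20 capsaicin (allosteric enhancer portion). Calcium-bound dye fluorescence at 480/520 nm.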
TRPV1 potentiator: HTS Assay for Compounds that Act as Potentiators of the Vanilloid Receptor 1; Transient receptor potential cation channel subfamily V member 1 (Homo sapiens), Q8NER1; TRPV1-expressing cells, Fluo-8 calcium influx, capsaicin EC20 potentiation; potentiation, % at 8.33 µM; 320,000 compounds, 0.02% hits; AID 540277, 2011; in the data active means potentiation above about 80%; inconclusive means between about 30% and that limit
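TRPV1-expressing cells were cultured overnight at 35.5C and loaded with Fluo-8 calcium dye for 40 to 90 min at room temperature. After a 10 s baseline, compound was added and calcium influx was read kinetically for 3 min (ex 480/em 520 nm).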
D1 antagonist: Antagonist of Human D 1 Dopamine Receptor: qHTS; D(1A) dopamine receptor (Homo sapiens), P21728; HEK293 TREx D1 cells, calcium flux, dopamine EC80; hits give low values; activity change, negative = inhibition, % at 10 µM; 360,000 compounds, 3.2% hits; AID 504652, 2011; in the data active means activity change below about -30%
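HEK293 T-REx cells expressing inducible, force-coupled D1 receptor; no-wash Ca dye, 30–90 min RT. Cmpd → 180 s read at 1 Hz → EC80 DA → 180 s read.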
D1 PAM: Potentiators of Human D1 Dopamine Receptor: qHTS. D(1A) dopamine receptor (Homo sapiens), P21728. HEK293 TREx D1 cells, calcium flux, dopamine EC20 potentiation. potentiation, % at 10 µM. 360,000 compounds, 0.036% hits; in the data active means potentiation above about 30%
A number is an active result; 0 = inactive; ? = inconclusive; - = not tested or not shown. This is a sample that favours compounds with a hit; in the whole collection about 4.2% have one here.

SMILES	D1 agonist	TRPV1 ag	TRPV1 potentiator	D1 antagonist	D1 PAM
Cc1ccccc1OCC(O)CNC1CCC(NCC(O)COc2ccccc2C)CC1 (stereo unspecified)	0	0	0	0	0
O=C(NCCc1ccc(Cl)cc1)c1cnc2sc(N3CCCC3)nn2c1=O	0	-	-	0	0
Cc1ccc(N2C(=O)c3cccc4c(N)ccc(c34)C2=O)c2cccnc12	334.4	94.1	0	-67.8	0
CCCC1=Nc2cc(C(=O)NCc3ccc(OC)cc3)ccc2Sc2ccc(C)cc21	0	-	-	0	0
COc1cc(NC(=O)c2cc3c(=O)n(Cc4cccs4)ccc3nc2C)cc(OC)c1OC	0	-	-	0	0
Cc1nc2c(c(C)nn2-c2ccccc2)c(C)c1CCC(=O)Nc1ccc(CN2CCCC2)cc1	0	?	0	-39	0
Cc1ccc(NC(=O)CCS(=O)(=O)c2ccc(Br)s2)c(Br)c1	0	-	-	0	0
COC(=O)c1c(C)oc2ccc(N(C(=O)c3ccncc3)S(=O)(=O)c3ccc(Br)cc3)cc12	0	-	-	-36.6	0
COC(=O)c1ccc(CSc2nc3c([nH]c4ccccc43)c(=O)n2-c2cccc(Cl)c2)o1	0	-	-	0	0
CN(C)CCCN(Cc1ccccc1)C(=S)Nc1ccc(F)c(Cl)c1	35	0	0	-34	0
CCc1ccc(CN(Cc2ccco2)C(=O)c2ccc(OC)cc2)cc1	0	-	-	0	0
CNC(=S)N1N=C(c2ccc(C)cc2)CC1c1cc(OC)ccc1OC (stereo unspecified)	0	0	0	0	0
CC(C)(C)C(=O)/C=c1\s/c(=C\c2ccc(-c3ccc([N+](=O)[O-])cc3)o2)c(=O)n1CC(=O)NC(N)=O	893.9	?	0	0	0
COc1cc(/C=C/C(O)=C/C(=O)/C=C/c2ccc(O)cc2)ccc1O	351	?	0	0	0
CC(=O)Nc1ccc(NC(=O)C2CC(=O)N(c3ccccc3Cl)C2)cc1 (stereo unspecified)	0	0	0	-30.5	0
COc1cccc(C(=O)NC2=NC(c3ccccc3F)CC(=O)N2)c1 (stereo unspecified)	0	-	-	0	0
C=C(C)CSC1=C(C#N)C(c2ccsc2)CC(=O)N1 (stereo unspecified)	0	0	0	-39	0
Cc1ccc(CN(Cc2ccco2)C(=O)COc2ccc(Cl)cc2)o1	0	-	-	0	0
CCN1C(=O)c2cccc3c(N)ccc(c23)C1=O	231.3	198.5	0	0	0
Cc1ccc(SCc2nc(-c3ccc(C(=O)NCCc4ccc(Cl)cc4)cc3)oc2C)cc1	0	-	-	0	0
COc1ccc(NC(=O)c2oc3ccccc3c2NC(=O)C2CCCCC2)c(OC)c1	0	-	-	0	0
COc1ccc(Nc2nc(NCc3ccco3)nc(N/N=C/c3ccccc3F)n2)cc1	0	?	0	-42	0
Cc1ccc(Cn2ncc(Cl)c(Cl)c2=O)cc1	0	0	0	0	0
O=C(N/N=C/c1ccco1)c1cc(-c2ccc(Br)s2)[nH]n1	0	0	0	0	0
CC(=O)c1ccc(N2CCN(C(=O)Cn3ncc4c3-c3ccccc3OC4)CC2)cc1	0	-	-	0	0
SMILES	D1 agonist	TRPV1 ag	TRPV1 potentiator	D1 antagonist	D1 PAM
COc1cccc(N2CCN(C(=O)CCc3c(C)nc4c(c3C)c(=O)n(C)c(=O)n4C)CC2)c1	0	-	-	0	0
CCOC(=O)c1cccc(NS(=O)(=O)c2cc3c(cc2C)NC(=O)CO3)c1	0	-	-	-46.4	0
CCCN1C(=O)C2(c3ccccc31)c1c(oc3ccccc3c1=O)C(=O)N2CCO (stereo unspecified)	0	-	-	0	0
COc1ccc(O)c(C(=O)c2cc(C#N)c(=O)n(-c3ccc(Cl)cc3)c2)c1	0	0	0	0	0
Cc1ccc(C)c(Sc2ccc(NC(=O)CCN3C(=O)NC4(CCCC4)C3=O)cc2)c1	0	?	0	-33	0
COc1ccccc1-c1cc(C(=O)Nc2sc3c(c2C#N)CCC(C)C3)c2ccccc2n1 (stereo unspecified)	0	0	0	0	0
COc1ccc(C(=O)NC(=S)N(C)C2CCCCC2)cc1	0	?	0	-46	0
Cc1ccc2c(c1)N(C(=O)CCC(=O)NCCCN1CCC(Cc3ccccc3)CC1)CCO2	0	0	0	-40	0
O=C(O)CN1C(=O)/C(=C\c2cn(CC(=O)N3CCOCC3)c3ccccc23)SC1=S	31.7	0	0	0	0
CCOc1ccc(-n2nc3cc(C)c(N)cc3n2)cc1	0	0	0	-30	0
O=C(Nc1ccc(Oc2ccc(Br)cc2)cc1)C1=CC=CN2CCS(=O)(=O)N=C12	0	0	0	-48	0
CC(C)c1ccc(NC(=O)CCCN2C(=O)NC(C)(C)C2=O)cc1	0	0	0	-53	0
CCC1CCCCN1C(=S)Nc1ccc(OC(F)F)cc1 (stereo unspecified)	0	0	0	-43	0
CCCCCOc1ccccc1Cn1c(=O)oc2ccc(C)cc21	0	-	-	-48	0
COc1ccc(NC2c3ccccc3C(=O)N2Cc2ccc3c(c2)OCO3)cc1 (stereo unspecified)	0	102	0	0	0
Cc1cc(C)nc(SCC(=O)N/N=C/c2cccnc2)n1	0	0	0	0	0
COc1ccc(C[C@H]2CN3C(=NC[C@@H]3C(C)C)N2CCNC(=O)c2ccc(C)c(Br)c2)cc1	30	0	0	0	0
CN1CCN(S(=O)(=O)c2cccc(C(=O)NC3(C)CCS(=O)(=O)C3)c2)CC1 (stereo unspecified)	0	0	0	0	0
Cc1cc2c(s1)c1cnn(Cc3cc(F)cc(F)c3F)c(=O)c1n2C	0	-	-	0	0
CC(=Nc1ccc(O)cc1)c1sc2ccccc2c1O	53	?	0	0	0
O=C(CN1CCCCC1)Nc1nc(-c2ccc(Cl)cc2)cs1	0	0	0	-53	0
COc1ccc(CCNC(=O)c2ccc3c(c2)N(Cc2ccc(Cl)cc2)C(=O)c2ccccc2S3)cc1OC	0	-	-	0	0
O=C1c2ccccc2NC(c2ccccc2)N1c1ccc(O)cc1 (stereo unspecified)	0	0	0	0	0
COc1ccc2[nH]c(=O)c(CN(Cc3ccco3)Cc3nnnn3Cc3ccccc3)cc2c1	0	0	0	0	0
CCc1c(C)nc2nncn2c1Nc1ccc(C)c(F)c1	0	-	-	0	0
COC(=O)c1ccc(NC(=O)C2CCN(S(C)(=O)=O)CC2)cc1	0	0	0	0	0
NC(=O)c1c(NC(=O)c2nc(SCc3ccccc3F)ncc2Cl)sc2c1CCCC2	0	-	-	0	0
